# PubChem BioAssay
# Some of the results follow. The source made the active and inactive calls. Unless noted, how the calls were made is not given here.
# Columns and labels:
# [1] = inhibition of Brca1/Bard1 split-luciferase complementation, confirmation, counter-screen for Mdm2/MdmX interaction inhibitor project, luminescence, single concentration (AID 504668); conditions: Brca1/Bard1 bimolecular luciferase complementation counterscreen, at 8 µM, stronger effect = higher value
# PEG-3 [2] = target: PEG-3 (UniProt Q6IN02); test: Peg3 promoter luciferase inhibitors, potency, dose response, cell-based, HeLa, CREF/GAPDH counter-screen panel (AID 624167); conditions: CREF/GAPDH counter-screens; HeLa PEG-Prom luciferase reporter, overnight, run 1, dose range 1, at 100 µM (top of the series) unless noted
# PEG-3 [3] = target: PEG-3 (UniProt Q6IN02); test: as above; conditions: CREF/GAPDH counter-screens; HeLa PEG-Prom luciferase reporter, overnight, run 2, dose range 1, at 100 µM (top of the series) unless noted
# Rat fibroblasts (CREF) [4] = test: as above; conditions: CREF/GAPDH counter-screens; run 1, dose range 1, at 100 µM (top of the series)
# Rat fibroblasts (CREF) [5] = test: as above; conditions: CREF/GAPDH counter-screens; run 2, dose range 1, at 100 µM (top of the series)
# [6] = target: Tumor necrosis factor receptor superfamily member 10B (Homo sapiens) (UniProt O14763); test: caspase-8 TRAIL sensitization, hit retest, confirmation, cell-based, NB7+caspase-8, with/without TRAIL, luminescence panel (AID 651596; in the data active means activity above about 50%); conditions: NB7 neuroblastoma + caspase-8, TRAIL sensitization, luminescence viability, with TRAIL, mean of runs, at 10 µM, stronger effect = higher value
# [7] = as above; conditions: NB7 neuroblastoma + caspase-8, without TRAIL, luminescence viability, without TRAIL, mean of runs, at 10 µM
# [8] = inhibitors of PAF-induced NFkB signaling in CF airway cells, dose response, cell-based, uHTS hits, panel, cytotoxicity readout (AID 624344); conditions: CF bronchial epithelial cells, PAF-induced NFkB reporter inhibition, with PAF, run 1; at 79 µM (top of the series) unless noted
# [9] = as above; conditions: CF bronchial epithelial cells, PAF-induced NFkB reporter inhibition, with PAF, run 2; at 79 µM (top of the series) unless noted
# [10] = HIF-2a reporter inhibitor retest, confirmation, luminescence, 786-0 RCC cells (AID 651580;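 active means mean inhibition across four replicates of at least 40 percent at the single tested concentration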); conditions: HIF-2a luciferase reporter luminescence, overnight, at 18.8 µM, stronger effect = higher value
# [11] = HIF-1a luciferase reporter signal reduction – MiaPaCa-2 cells, single concentration, counter-screen for HIF-2a inhibitor project, confirmation (AID 651589;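 active means mean inhibition of the reporter signal across four replicates at the single tested dose of 50% or more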); conditions: MiaPaCa-2 HIF-1a luciferase reporter, desferoxamine, overnight; at 18.8 µM; stronger effect = higher value
# PEG-3, sequence (Q6IN02 whole entry, looked up): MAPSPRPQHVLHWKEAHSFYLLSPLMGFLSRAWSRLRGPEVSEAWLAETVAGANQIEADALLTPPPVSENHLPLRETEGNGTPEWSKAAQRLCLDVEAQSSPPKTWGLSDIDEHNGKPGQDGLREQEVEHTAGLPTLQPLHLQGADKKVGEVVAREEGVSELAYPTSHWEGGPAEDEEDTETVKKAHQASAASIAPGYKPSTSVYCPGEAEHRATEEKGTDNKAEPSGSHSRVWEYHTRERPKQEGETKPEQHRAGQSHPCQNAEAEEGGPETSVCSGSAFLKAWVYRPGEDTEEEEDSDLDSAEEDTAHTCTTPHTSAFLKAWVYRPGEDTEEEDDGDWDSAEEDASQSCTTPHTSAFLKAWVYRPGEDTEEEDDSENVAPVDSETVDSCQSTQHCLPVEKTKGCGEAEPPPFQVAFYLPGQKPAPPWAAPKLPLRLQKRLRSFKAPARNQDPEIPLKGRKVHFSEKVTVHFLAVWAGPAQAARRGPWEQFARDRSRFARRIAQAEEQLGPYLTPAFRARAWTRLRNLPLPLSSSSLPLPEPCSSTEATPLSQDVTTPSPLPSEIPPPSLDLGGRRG
# Tumor necrosis factor receptor superfamily member 10B (Homo sapiens), sequence (O14763 whole entry, looked up): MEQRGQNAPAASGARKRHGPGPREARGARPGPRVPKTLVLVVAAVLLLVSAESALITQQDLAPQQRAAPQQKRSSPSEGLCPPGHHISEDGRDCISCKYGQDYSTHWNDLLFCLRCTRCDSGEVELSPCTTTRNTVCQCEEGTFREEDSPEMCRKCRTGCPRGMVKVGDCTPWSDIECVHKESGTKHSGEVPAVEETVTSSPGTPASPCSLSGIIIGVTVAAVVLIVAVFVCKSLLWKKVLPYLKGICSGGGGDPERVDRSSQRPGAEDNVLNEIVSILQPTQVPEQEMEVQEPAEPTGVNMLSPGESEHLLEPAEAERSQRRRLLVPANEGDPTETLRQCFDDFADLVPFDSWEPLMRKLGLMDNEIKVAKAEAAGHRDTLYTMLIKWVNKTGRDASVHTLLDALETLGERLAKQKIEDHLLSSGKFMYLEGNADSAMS
smiles,measurement,setting,value
COc1ccc(C(=O)CN2C(=O)c3ccccc3S2(=O)=O)cc1,inhibition,[1],25.5% (active)
same,inhibition,PEG-3 [2],99.1%
same,inhibition,PEG-3 [3],97.6%
same,inhibition,Rat fibroblasts (CREF) [4],96.6%
same,inhibition,Rat fibroblasts (CREF) [5],97.6%
same,activity,[6],70.2%
same,activity,[7],70.8%
COC(=O)c1nn(-c2ccc3c(c2)CCN3C(C)=O)cc1O,inhibition,[1],31% (active)
same,inhibition,PEG-3 [2],96.2%
same,inhibition,PEG-3 [3],97.9%
same,inhibition,Rat fibroblasts (CREF) [4],99.1%
same,inhibition,Rat fibroblasts (CREF) [5],99.2%
same,activity,[6],86.6%
same,activity,[7],85.3%
CCOc1cc(Br)c(Br)c(C=Nc2ccc(NC(C)=O)cc2)c1O,inhibition,[1],33.1% (active)
same,inhibition,[8],105%
same,inhibition,[9],115%
Cc1cc(C)c2nc(NNC(=O)c3ccc(S(=O)(=O)N4CC(C)CC(C)C4)cc3)sc2c1 (stereo not given),inhibition,[1],23.2% (active)
same,inhibition,PEG-3 [2],99.5%
same,inhibition,PEG-3 [3],101%
same,inhibition,Rat fibroblasts (CREF) [4],92.9%
same,inhibition,Rat fibroblasts (CREF) [5],95.6%
CC(C)(C)c1ccc(C(=O)O/N=C(\N)c2ccccn2)cc1,inhibition,[1],28% (active)
same,inhibition,PEG-3 [2],102%
same,inhibition,PEG-3 [3],99%
same,inhibition,Rat fibroblasts (CREF) [4],101%
same,inhibition,Rat fibroblasts (CREF) [5],99.9%
same,activity,[6],99.8%
same,activity,[7],99.8%
CN(C)CCCN(C(=O)c1ccc(C(=O)c2ccccc2)cc1)c1nc2cc3c(cc2s1)OCO3,inhibition,[1],31.7% (active)
same,inhibition,PEG-3 [2],99.4%
same,inhibition,PEG-3 [3],102%
same,activity,[6],46.7%
same,activity,[7],54.3%
CCN(CC)S(=O)(=O)c1ccc(NC(=O)Nc2cccc(C(F)(F)F)c2)cc1,activity,[6],82.6%
same,activity,[7],71.3%
Cc1[nH]nc2nc(SCC(=O)NCCC3=CCCCC3)n(-c3ccc(Br)cc3)c(=N)c12,activity,[6],58.5%
same,activity,[7],88.4%
CCCCCCCC[n+]1cccc2c3ccccc3ccc21,inhibition,[1],23.3% (active)
same,activity,[6],74.7%
same,activity,[7],63.9%
CC(C)(C)c1ccc(C(=O)O/N=C(\N)c2ccccc2)cc1,inhibition,[1],23.3% (active)
same,activity,[6],99.4%
same,activity,[7],99.6%
Cc1ccc(N(Cc2cc(=O)[nH]c3ccccc23)C(=O)CCl)cc1,inhibition,[1],25.3% (active)
same,inhibition,[10],76.7% (active)
same,inhibition,[11],107% (active)
same,activity,[6],99.1%
same,activity,[7],99.3%
CCCCCc1cc(=O)oc2c(C(CCN3CCCCC3)c3cc(OC)c(OC)c(OC)c3)c(OC)cc(OC)c12 (stereo not given),inhibition,[1],26.6% (active)
same,activity,[6],45.4%
same,activity,[7],36.5%
COC(=O)c1c(NC(=O)c2ccc(OC(C)C)cc2)sc2c1CC(C)(C)NC2(C)C,inhibition,[1],23.6% (active)
same,activity,[6],43.5%
same,activity,[7],31.2%
Cc1ccc(-c2nn(C(C)(C)C)c3ncnc(N)c23)cc1,inhibition,[1],30.7% (active)
same,inhibition,[10],70.1% (active)
same,inhibition,[11],93.8% (active)
O=C(Nc1ccc(OC(F)F)cc1)Nc1cccc(C(F)(F)F)c1,inhibition,[1],24.4% (active)
same,activity,[6],85.3%
same,activity,[7],69.6%
N#CC1(NC(=O)Cn2ncc(Cl)c(Cl)c2=O)CCCCC1,inhibition,[1],29.6% (active)
same,activity,[6],98.5%
same,activity,[7],99.2%
NC(=O)c1oc2ccccc2c1NC(=O)c1ccc([N+](=O)[O-])o1,inhibition,[1],31.8% (active)
same,activity,[6],69.1%
same,activity,[7],96.5%
Cn1c(N)c(C(=O)COC(=O)c2ccccc2C(=O)c2ccc(Cl)c([N+](=O)[O-])c2)c(=O)n(C)c1=O,inhibition,[1],26.2% (active)
same,activity,[6],98.5%
same,activity,[7],99%
